This is a sample that favours compounds with a hit; in the whole collection about 1.5% have one here.
N-glyco inh = increase of ERlucT glycosylation luciferase signal, primary screen, N-linked glycosylation inhibitor project, D54 ERlucT cells, luminescence, set 2; reporter increase, % at 12.5 µM; D54 ERlucT glycosylation luciferase reporter, 24 h; percent of 100 nM tunicamycin response; 360,000 compounds, 0.23% hits;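 active = mean luciferase reporter signal, scaled so untreated is 0 and the glycosylation-blocking control 100, at or above a set limit in every replicate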;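 note: luciferase carries N-glycosylation sites so blocking glycosylation raises the light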
dFosB act-1 = activators of delta FosB homodimer, primary screen, biochemical, fluorescence polarization, TAMRA-CDK5 oligo, single point | Protein FosB (Mus musculus), P13346 | purified delta FosB; percent of positive-control signal above neutral wells | activation, % at 25 µM | 340,000 compounds, 0.99% hits | AID 493131, 2011;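 active = mean activation above about 17%, with every replicate also reaching it, limit read from the data, passing the limit was not always enough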
Target sequence (P13346 whole entry, looked up): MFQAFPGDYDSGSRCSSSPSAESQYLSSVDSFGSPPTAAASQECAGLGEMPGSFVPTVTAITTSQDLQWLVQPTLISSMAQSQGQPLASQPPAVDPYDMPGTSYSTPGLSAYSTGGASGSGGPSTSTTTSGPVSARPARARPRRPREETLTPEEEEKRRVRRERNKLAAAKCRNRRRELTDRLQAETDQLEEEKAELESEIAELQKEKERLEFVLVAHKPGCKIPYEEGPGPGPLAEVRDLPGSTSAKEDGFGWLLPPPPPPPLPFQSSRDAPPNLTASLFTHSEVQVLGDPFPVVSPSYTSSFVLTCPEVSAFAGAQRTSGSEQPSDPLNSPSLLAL
RAD54 branch = inhibitors of human RAD54 branch migration, primary screen, biochemical, fluorescence, single point; RAD54 Holliday junction branch migration, FAM/BHQ fluorescence; AID 602329, 2012; inhibition, % at 10.4 µM; DNA repair and recombination protein RAD54-like (Homo sapiens), Q92698; 360,000 compounds, 0.14% hits;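 active = mean normalized replicate activity at least 40 and at least half of replicates scoring 40 or more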;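 note: inhibitors cause a drop in the FAM fluorescence signal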
PvdQ acylase = P. aeruginosa PvdQ acylase inhibitors, primary screen, biochemical, fluorescence, plate reader and imaging, single point. purified PvdQ acylase. inhibition, % at 10 µM. 340,000 compounds, 0.063% hits. AID 488965, 2010; in the data active = inhibition above about 30%, passing the limit was not always enough
RAD52 anneal inh = RAD52 DNA annealing inhibitors, primary screen, biochemical, FRET, single point, set 2; recombinant RAD52 DNA annealing, FRET fluorescence; AID 651710, 2012; 360,000 compounds, 0.46% hits; inhibition, % at 18.7 µM;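 active = every replicate showing at least 50% inhibition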
CFTR F508del cor = F508del CFTR correction, initial screen, CFBE line, single point; CFBE cells, YFP halide quenching; stimulated with forskolin plus potentiator P3; % fluorescence drop versus neutral controls; activity (quench increase), % at 7.58 µM; 350,000 compounds, 0.36% hits; AID 720511, 2013;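 active = mean added fluorescence quench of at least 8% versus neutral control, with both replicates also reaching 8%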;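 note: cells transiently co-express mutant CFTR-F508del with the halide-sensitive YFP; corrector assay measuring rescue of mutant channel to the surface after 24 h compound exposure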
dFosB act-2 = activators of mouse delta FosB DNA binding, confirmation, biochemical, fluorescence polarization, TAMRA-CDK5 oligo, cherry-picked samples; shares compounds with dFosB act-1; purified delta FosB; normalised: neutral wells 0, positive control 100; activation, % at 24.9 µM; 2,400 tested, under 10 active;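 active = highest replicate activation at or above 34% and every replicate reaching that threshold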;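 note: higher polarization means more probe DNA bound by delta FosB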
Numbers stand for hits; 0 = inactive; - = no result shown.

SMILES	N-glyco inh	dFosB act-1	RAD54 branch	PvdQ acylase	RAD52 anneal inh	CFTR F508del cor	dFosB act-2
CC=Cc1ccc2n(c1=O)C[C@@H]1[C@@H](CO)[C@H](C(=O)NCC3CC3)N(CC3CCOCC3)[C@H]21 (mixture of isomers)	-	-	0	-	0	0	-
O=C(CSc1nnc(-c2ccc(Br)cc2)o1)Nc1cccc2ccccc12	0	30	0	0	0	0	0
O=C1c2cccc3cc([N+](=O)[O-])cc(c23)C(=O)N1CC1CCCO1 (stereo unspecified)	0	0	0	0	0	0	-
CC(=O)/C=C/c1ccccc1O	0	0	0	0	0	0	-
C=CCc1c(C)c(C#N)c2nc3ccccc3n2c1NCCN(C)C	0	0	-	0	-	-	-
CO[C@H]1CN(C)C(=O)c2ccc(NC(=O)C3CCCC3)cc2OC[C@@H](C)N(C(C)=O)C[C@H]1C	-	-	0	-	0	0	-
COc1cc(NC(=O)c2nn(C)c3c2CS(=O)(=O)c2ccccc2-3)cc(OC)c1	0	22.7	0	0	0	0	0
Cc1ccc(/C=N/NC(=O)c2cc3c(ccc4ccccc43)o2)o1	0	25	0	0	0	0	0
c1ccc(Nc2nc(Nc3ccccc3)nc(N3CCNCC3)n2)cc1	0	0	0	0	0	0	-
COc1cc2c(-c3ccc(O)cc3)nc3c(c(C)nn3-c3ccccc3)c2cc1OC	0	27	0	0	-	-	0
CCOc1ccc(-n2c(=O)c3sccc3n(Cc3ccc(C)cc3)c2=O)cc1	0	26	-	0	0	0	0
CC(=O)Nc1ccc(N2C(=O)c3ccc(C(=O)Nc4nnc(SCc5ccc(F)cc5)s4)cc3C2=O)cc1	0	56.0	-	0	-	-	0
CN(C)C=Nc1ncc2c3ccccc3n(CCN(C)C)c2c1C#N	0	33	88	0	-	-	0
COc1ccc(CNC(=O)C2CCN(c3nnc(N4CCCC4=O)s3)CC2)cc1	0	0	0	0	0	0	-
COc1ccc(CCNC(=O)c2nnn(-c3cc(C)cc(C)c3)c2N)cc1OC	0	0	0	0	-	-	-
O=C(NCC[C@H]1CC[C@@H](NS(=O)(=O)c2cccc(F)c2)[C@H](CO)O1)Nc1cc(F)ccc1F	-	-	0	-	0	0	-
COCC(=O)Nc1ccc2c(c1)[C@H]1C[C@H](CC(=O)NCc3cc(F)ccc3F)O[C@H](CO)[C@H]1O2	-	-	0	-	-	0	-
CCOc1ccc(-c2c(C(=O)N/N=C/c3sccc3C)nnn2-c2nonc2N)cc1	0	21.7	0	0	0	0	0
CCc1nnc(NC(=O)c2cccc(S(=O)(=O)N3CCc4ccccc43)c2)s1	0	34	-	0	-	-	0
CCc1nc2c(nnn2Cc2ccc(F)cc2)c(=O)[nH]1	0	0	0	0	0	-	-
Cn1c2ccccc2c2cc(C(=O)OCC(=O)N3CC(=O)Nc4ccccc43)sc21	0	39	0	0	-	-	0
CO[C@@H]1CN(C)C(=O)c2ccc(NC(=O)c3nc4ccccc4s3)cc2OC[C@@H](C)NC[C@H]1C	-	-	0	-	0	0	-
CCC(=O)Nc1ccc(C(=O)CSc2nnc(-c3ccc(NS(=O)(=O)CC)cc3)o2)cc1OC	0	20	0	0	0	0	0
C/C=C/c1ccc2c(c1)O[C@@H](CN(C)C(=O)c1ccc(F)cc1)[C@H](C)CN([C@@H](C)CO)S2(=O)=O	-	-	0	-	0	-	-
Cc1cn([C@@H](CCCCNC(=O)OC(C)(C)C)C(=O)NCCCCCCCCCCC(=O)N2CCN(C(=O)OC(C)(C)C)CC2)nn1	0	0	0	0	-	-	-
SMILES	N-glyco inh	dFosB act-1	RAD54 branch	PvdQ acylase	RAD52 anneal inh	CFTR F508del cor	dFosB act-2
Cc1ccc2nc3c(cc(C(=O)NCc4ccccc4)c(=N)n3CCCn3ccnc3)c(=O)n2c1	0	0	0	0	0	0	-
O=C(CCn1c(=S)[nH]c2cc3c(cc2c1=O)OCO3)NCc1cccc(Cl)c1	0	21	0	0	0	0	0
Cc1cc(NC(=O)c2cncc(Br)c2)ccc1NC(=O)c1cc2ccccc2o1	0	58	0	0	0	0	0
Fc1ccc(/C=C\c2nccc3c2[nH]c2ccccc23)cc1	0	-	0	0	0	0	-
CC(C)C#Cc1cnc2c(c1)C(=O)N([C@@H](C)CO)C[C@H](C)[C@@H](CN(C)C(=O)Nc1ccccc1)O2	-	-	0	-	0	0	-
COc1ccccc1C(=O)NC(=O)COC(=O)Cc1n[nH]c(=O)c2ccccc12	0	0	0	0	0	0	-
CCCN(C)C[C@H]1OCCCC[C@H](C)Oc2ccc(N(C)C)cc2C(=O)N([C@H](C)CO)C[C@H]1C	-	-	0	-	0	0	-
COc1ccc(NS(=O)(=O)c2ccc(OC)c(NC(=O)CNC(=O)c3ccc(OC)cc3)c2)cc1	0	38.7	0	0	0	0	0
COc1ccc2nc(C)cc(SCC(=O)Nc3c(C)cccc3C)c2c1	0	73	-	0	0	-	0
Cc1ccc(NC(=O)Cn2nnc(C(=O)NCCc3ccccc3)c2N)c(C)c1	0	29	0	0	-	-	0
COc1ccc2c3c([nH]c2c1)[C@@H](CO)N(Cc1cccnc1)CC31CN(C(=O)c2cccnc2)C1	-	-	-	-	0	0	-
CCc1ccc2nc(SCC(=O)Nc3ccccc3N3CCOCC3)c(C#N)cc2c1	0	24	-	0	0	0	0
COc1cc(-c2cc3nc(C)c(C)c(=O)n3[nH]2)cc(OC)c1OC	0	22	0	0	0	-	0
CNc1c(NS(=O)(=O)c2ccc(OC)cc2)c(=O)oc2ccccc12	0	30.9	0	0	0	0	0
CN(C)CC#Cc1ccc([C@H]2[C@H]3CN(CC4CCOCC4)CCCCN3[C@H]2CO)cc1	-	-	0	-	0	0	-
Cc1cccc(C)c1NC(=O)CNC(=O)c1cccc(S(=O)(=O)NCc2cccs2)c1	0	23.8	0	0	0	0	0
COc1ccc(CN(C)C[C@H]2Oc3c(NC(=O)Nc4ccc(C(F)(F)F)cc4)cccc3C(=O)N([C@H](C)CO)C[C@H]2C)cc1	-	-	0	-	0	0	-
CCC(=O)N1CC2(CN(Cc3ccc(Cl)cc3)C2)c2c(n(C)c3cc(OC)ccc23)[C@@H]1CO	-	-	-	-	0	0	-
COCC(=O)N1C[C@H](C)[C@@H](OC)CN(C)C(=O)c2ccc(NC(=O)NC(C)C)cc2OC[C@@H]1C	-	-	-	-	0	0	-
CCC(=O)Nc1nnc(SCc2ccc(F)cc2)s1	0	0	0	0	-	-	-

Bioassay records from PubChem BioAssay.
